The source of these data is PubChem BioAssay AID686979 (National Center for Advancing Translational Sciences (NCATS), 2013).

Where “and” joins values, the source holds several entries; their conditions need not be identical. Identical values can stand only once. Hit rate of the full screen: of about 420,000 compounds, about 50,000 (12%) were called active. Another 26% or so got no clear call; they are omitted. What follows is part of a selection rich in actives, with near analogues and random picks from the rest. A number with no mark means an inactive call. Calls follow the shape of the dose curve; as a rule, active = well fitted inhibition curve with a large enough effect; inconclusive = small, poorly fitted or top-dose-only effect; inactive = flat fitted curve, though single readings scatter.
% is scaled to controls: 0 for no effect and ±100 for the full control effect; potency is read from the fitted curve at half-maximal effect.

The assay is described as follows: qHTS for Inhibitors of human tyrosyl-DNA phosphodiesterase 1 (TDP1): qHTS in cells in presence of CPT. Also: nearly all actives have a fitted effect of over 55% in size. To be noted: chicken DT40 Tdp1-/-;hTDP1 cells + 20 nM CPT, ATP luminescence, 48 h; series mostly up to 46.2 µM; activity change, negative = growth inhibition: at the top concentration. The procedure, abridged:
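Chicken DT40 Tdp1-/- cells complemented with human TDP1, 400 cells/well, exposed to compounds plus 20 nM camptothecin for at least 48 h at 37 C; viability read as ATP content by CellTiter-Glo luminescence.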
On the technique in general: Quantitative high-throughput screening tests each substance at several concentrations.
Consider `COc1ccc(S(=O)(=O)N(C)C[C@H]2OCc3cnnn3CCCC(=O)N([C@H](C)CO)C[C@H]2C)cc1`, for which the “activity change, negative = growth inhibition” value is -22.7%.

Consider `O=C(c1ccncc1)N1CCN(c2ccc3ccccc3n2)CC1`, for which the “activity change, negative = growth inhibition” value was -24.9%.

Take `O=C(Nc1cccc(Cl)c1)c1cncn1-c1ccc(F)cc1`: the “activity change, negative = growth inhibition” value was -3.46%.

As to `c1ccc(-c2cc(-c3ccccc3)[nH]n2)cc1`, the “activity change, negative = growth inhibition” value is -3.11%.

Consider `COc1cc(OC)c(C2C=C(C(=O)O)Nc3ncnn32)cc1OC` (centres undefined), for which the “activity change, negative = growth inhibition” value was 0.986%.

For the molecule `Cc1ccc(S(=O)(=O)NCCC(=O)NNC(=O)C2COc3ccccc3O2)cc1` (centres undefined), the “activity change, negative = growth inhibition” value was -4.14%.

As for `O=C(Nc1cc(-c2nc3ncccc3o2)ccc1Cl)c1ccco1`, the “activity change, negative = growth inhibition” value was -10.8%.

As for `CCCCNC1(C#N)CCN(Cc2ccccc2)CC1`, the “activity change, negative = growth inhibition” value is -6.58%.

As for `COc1cc(OC)cc(C(=O)Nc2ccc(-c3nc4ccccc4o3)c(O)c2)c1`, the Potency is 18.4 µM (active).

As to `CCOc1cc(C)ccc1OCc1nnc(SCC(=O)Nc2cccc(C(=O)O)c2)n1-c1ccccc1`, the “activity change, negative = growth inhibition” value is -7.05%.

With `CC(=O)c1cccc(NC(=O)CSc2nc3c(c(=O)[nH]2)CCC3)c1`, the “activity change, negative = growth inhibition” value is -22%.

With `COc1ccc(S(=O)(=O)N2CCCCCC2)cc1NC(=O)Cc1ccc(OC)c(OC)c1`, the “activity change, negative = growth inhibition” value is 6.32%.

With `CCOC(=O)N1CCC(NC(=O)CCc2ccccc2)CC1`, the “activity change, negative = growth inhibition” value is -3.28%.

Consider `CCCN(CCC)S(=O)(=O)c1cc2c(cc1Br)CCN2C(=O)CC`, for which the Potency is 8.2 µM (active).

As to `CC1(C)NC(=O)N(CC(=O)N2CCN(S(=O)(=O)c3ccccc3F)CC2)C1=O`, the “activity change, negative = growth inhibition” value was -0.0907%.

In the case of `COc1ccc(N2CCN(Cc3ccc(Br)s3)CC2)cc1`, the “activity change, negative = growth inhibition” value was -11.2%.

For the molecule `Cn1cnc2c1c(=O)n(Cc1ccccc1C#N)c(=O)n2C`, the “activity change, negative = growth inhibition” value is -5.65%.

Consider `O=C1c2ccccc2C(c2nc3ccccc3[nH]2)N1c1ccccc1` (centres undefined), for which the “activity change, negative = growth inhibition” value was 24.2%.

For the molecule `CCCC(=O)n1nc(-c2ccccc2)nc1N`, the “activity change, negative = growth inhibition” value was -6.98%.

With `COC(=O)C1=C(C(=O)c2ccc(C)cc2)C(c2ccccc2)n2nnnc2N1` (centres undefined), the “activity change, negative = growth inhibition” value is 6%.

With `CCC(C)CCN1CCN=C1N(C)C` (centres undefined), the “activity change, negative = growth inhibition” value was -8.01%.

Regarding `COc1ccc(/C(N)=N/OC(=O)Cc2ccccc2)cc1`, the “activity change, negative = growth inhibition” value is 13.2%.

As for `CCN(CC)S(=O)(=O)c1ccc(N2CCCC2)c(NC(=O)c2ccc([N+](=O)[O-])o2)c1`, the Potency is 23.1 µM (active).

Consider `COCC1CCCN(Cc2ccc3c(c2)CN(C(=O)c2ccnn2C)CCO3)C1` (centres undefined), for which the activity change, negative = growth inhibition was -3.58% [at 9.04 µM].

For `CC(=O)C[C@@H]1OC[C@H](C)N1S(=O)(=O)c1ccc(C)cc1`, the “activity change, negative = growth inhibition” value is 25.5%.

For `CN(C)CC(C)(C)CNC(=O)c1cc(Br)cc(Br)c1O`, the “activity change, negative = growth inhibition” value was -3.33%.

As for `O=C(c1cc(C(F)(F)F)cc(C(F)(F)F)c1)N1CCC[C@@]2(CCN(c3ccccn3)C2)C1`, the Potency was 16.4 µM (active).

For the molecule `COc1cc(C2/C(=C(\O)c3ccc4c(c3)CC(C)O4)C(=O)C(=O)N2Cc2ccco2)ccc1O` (centres undefined), the “activity change, negative = growth inhibition” value was 8.24%.

`COc1ccc(-c2cc(=O)oc3cc(OC(C)C(=O)NCC4CCC(C(=O)O)CC4)ccc23)cc1` (centres undefined): the “activity change, negative = growth inhibition” value is -18.1%.

Turning to `COc1ccccc1C(=O)Nc1ccc(C)c(S(=O)(=O)N2CCCCC2)c1`, the Potency is 20.6 µM (active).

Turning to `CC(=O)Oc1ccc(-c2nc3c(C)cccc3c(=O)o2)cc1`, the “activity change, negative = growth inhibition” value was -4.34%.

On to `Cc1ccccc1OCc1nc2c3cnn(-c4ccccc4F)c3ncn2n1`, for which the “activity change, negative = growth inhibition” value was -21.3%.

Turning to `O=c1oc2ccccc2cc1-c1csc(Nc2ccc(O)cc2)n1`, the Potency was 9.2 µM (active).

Turning to `O=C(c1ccc2c(c1)N(Cc1ccccc1F)C(=O)c1ccccc1S2(=O)=O)N1CCOCC1`, the “activity change, negative = growth inhibition” value was -19%.

Take `CC1(C(=O)NS(=O)(=O)c2cccc(F)c2)CCN1C(=O)Cc1cc(F)ccc1F` (centres undefined): the “activity change, negative = growth inhibition” value was -10.9%.

For the molecule `CCOc1ccc(S(=O)(=O)NCCCn2ccnc2)cc1NC(C)=O`, the “activity change, negative = growth inhibition” value was 4.07%.

Regarding `COc1ccc(CC(N)c2csc(NC(=O)Nc3ccc(C(C)C)cc3)n2)cc1` (centres undefined), the Potency was 6.51 µM (active).

`C/C(=N/NC(=O)CCc1ccccc1)c1ccco1`: the “activity change, negative = growth inhibition” value was -1.78%.

Consider `O=C(c1ccc2c(=O)n(Cc3ccco3)c(=S)[nH]c2c1)N1CCCC1`, for which the “activity change, negative = growth inhibition” value was -22.9%.

For `CCCCNC(=O)C1CCCNC1=O` (centres undefined), the “activity change, negative = growth inhibition” value is -27.3%.

Consider `COc1ccc(CN2C(=O)C(C)S/C2=N/N=C/c2ccco2)cc1` (centres undefined), for which the “activity change, negative = growth inhibition” value was -9.51%.

With `CCN(CC)c1ccc(C(=O)N/N=C/c2ccc(N3CCOCC3)cc2)cc1`, the “activity change, negative = growth inhibition” value was 1.61%.

As for `COCCCN1C(=O)C(=O)/C(=C(/O)c2ccc(S(=O)(=O)N3CCOCC3)cc2)C1c1ccc(F)cc1` (centres undefined), the “activity change, negative = growth inhibition” value was -34%.

Turning to `CCC(C)NC(=O)c1cc(Cl)ccc1OC` (centres undefined), the “activity change, negative = growth inhibition” value was -7.43%.

For `NC(=O)CSc1nnc(NC(=O)c2ccc(Br)o2)s1`, the “activity change, negative = growth inhibition” value is -8.79%.

Take `COC(=O)c1ccc2ccccc2c1OC1OC(CO)C(O)C(O)C1NC(C)=O` (centres undefined): the “activity change, negative = growth inhibition” value is -14.5%.

In the case of `CSCCC(C(=O)NC1=NCCS1)N1C(=O)c2ccccc2C1=O` (centres undefined), the “activity change, negative = growth inhibition” value was 0.803%.

Take `COc1ccc(NC(=O)C2=CC(c3ccc(OC)c(OC)c3)=NS(=O)(=O)N2C)cc1`: the Potency is 23.1 µM (active).

Consider `Cc1onc(-c2c(F)cccc2Cl)c1C(=O)N(C)CC(=O)Nc1cccc(F)c1`, for which the “activity change, negative = growth inhibition” value was 10.5%.

In the case of `COc1ccc(C(=O)NCC2CCCO2)cc1S(=O)(=O)NCc1ccc(Cl)cc1` (centres undefined), the “activity change, negative = growth inhibition” value was -18.3%.

Consider `CN(NC(=O)c1ccccc1F)c1nc(C(F)(F)F)nc2ccccc12`, for which the Potency was 0.206 µM (active).

In the case of `O=C(O)c1ccc(CSc2nc3cccnc3n2Cc2cccc(F)c2)cc1`, the “activity change, negative = growth inhibition” value was -1.39%.

Consider `Oc1cc2c(cc1O)CN(C(=S)NCCc1ccc(Cl)cc1)CCC2`, for which the Potency was 13.3 µM (active) and 7.08 µM (active).

For `COc1ccc(S(=O)(=O)NCCSc2nnnn2-c2ccccc2)cc1`, the “activity change, negative = growth inhibition” value was -21.7%.

Turning to `O=C(Nc1ccc2nc3n(c(=O)c2c1)CCCC3)c1ccc(Cl)nc1`, the “activity change, negative = growth inhibition” value was -13.5%.

Turning to `COc1ccc(Cl)cc1C=CC=Nc1ccc(S(N)(=O)=O)cc1`, the Potency is 18.4 µM (active).

As to `Cc1cc(OC(=O)c2ccc(OC(C)C)cc2)c([N+](=O)[O-])c(=O)[nH]1`, the “activity change, negative = growth inhibition” value is -2.01%.

For `COc1cccc(-c2nc3cc(C)ccc3o2)c1`, the “activity change, negative = growth inhibition” value is -20.2%.

Regarding `CC(C)N(Cc1ccccc1)C(=S)Nc1ccc(OC(F)F)cc1`, the “activity change, negative = growth inhibition” value is -3.09%.

Turning to `Cn1c(=O)c2c(nc(CN3CCOCC3)n2Cc2ccccc2)n(C)c1=O`, the “activity change, negative = growth inhibition” value is -18.4%.

`O=C(NCc1ccccc1)C1CCCN(S(=O)(=O)c2cccs2)C1` (centres undefined): the “activity change, negative = growth inhibition” value is -3.4%.

Regarding `CCOc1ccc(C(CC(=O)O)n2cnnn2)cc1OC` (centres undefined), the “activity change, negative = growth inhibition” value is 1.9%.

On to `COc1ccc(Cc2nc3ccc(C(=O)NCc4ccccc4Cl)cc3o2)cc1`, for which the Potency is 16.4 µM (active).

In the case of `CC1CCCCC12NC(=O)N(CC(=O)Nc1ccc(S(=O)(=O)Nc3ncccn3)cc1)C2=O` (centres undefined), the “activity change, negative = growth inhibition” value was 0.923%.

In the case of `CCCOc1ccc(/C=N/NC(=O)C2CC2)c(OCCC)c1`, the “activity change, negative = growth inhibition” value is -3.44%.

`O=[N+]([O-])c1cc(Br)c(O)c(/C=N/Nc2nc3ccccc3s2)c1`: the Potency was 8.2 µM (active).

As to `Cc1ccc(NC(=S)NC2CCCC2)cc1`, the “activity change, negative = growth inhibition” value is -12.1%.

`Cc1cc(C)cc(C(=O)NC(CC(N)=O)c2ccc(N3CCC(N4CCCCC4)CC3)c([N+](=O)[O-])c2)c1` (centres undefined): the “activity change, negative = growth inhibition” value is 2.09%.

For `CCCCN(C(=O)COc1ccc(NC(C)=O)cc1)C1CCS(=O)(=O)C1` (centres undefined), the “activity change, negative = growth inhibition” value is -15.7%.
